Assay outcomes: PubChem BioAssay, several laboratories
Sampled rows, rich in hits. Any-hit rate of the full collection: about 3.9%.
MazF activator – activators of E. coli MazEF toxin-antitoxin RNase, primary screen, biochemical, fluorescence, uHTS; Endoribonuclease toxin MazF (Escherichia coli (strain K12)), P0AE70; FAM/BHQ RNA-DNA oligo cleavage fluorescence, 5 h; activation, % at 20 µM; hit rate 0.32% among 350,000; AID 504720, 2011; in the data active = activation above about 50%
BoNT F protease – BoNT/F light chain protease inhibitors, primary screen, biochemical, flow cytometry, MLPCN library. Multiplex microsphere protease cleavage assay. inhibition, % at 10 µM. hit rate 0.22% among 360,000; in the data active = inhibition above about 35%, passing the limit was not always enough; inconclusive = no clear call, values can overlap the other calls; also: plate controls were buffer without enzyme for full effect and enzyme alone for no effect
Bead autofluor – counter-screen for toxin protease inhibitors: compound fluorescence | compound autofluorescence counterscreen, microsphere flow cytometry; active compounds read high | fluorescence intensity (concentration not given with the values) | hit rate 3.1% among 360,000 | AID 624483; in the data active = fluorescence intensity above about 16000; inconclusive = no clear call, values can overlap the other calls
Vc quorum ag – inducers of Vibrio cholerae quorum light production without autoinducers, primary screen, BH1578 luxS cqsA deficient, single point; hit rate 0.16% among 350,000; AID 588436, 2011; V. cholerae BH1578 lux reporter, luminescence, 6 h; activation, % at 18.7 µM; in the data active = activation mostly above about 9.7%, no sharp cut-off; inconclusive = no clear call, values can overlap the other calls; inactive = mostly below about 3.7%
BoNT-A LC inh2 – BoNT/A light chain protease inhibitors, primary screen, biochemical, flow cytometry, MLPCN library; inhibition, % at 10 µM; multiplex microsphere protease substrate cleavage; Botulinum neurotoxin type A light chain protease (Clostridium botulinum A str. ATCC 3502); hit rate 0.17% among 360,000; also: plate controls were buffer without enzyme for full effect and enzyme alone for no effect
Anthrax LF inh2 – Bacillus anthracis LF protease inhibitors, primary screen, biochemical, multiplex microsphere, MLPCN library. hit rate 0.12% among 360,000. multiplex microsphere protease cleavage assay. Lethal factor (Bacillus anthracis), P15917. inhibition, % at 10 µM; also: plate controls were buffer without enzyme for full effect and enzyme alone for no effect
Starred values were filed as active, the others as inactive; i = inactive; u = inconclusive; x = not tested or not shown; + = active, no number. Rule as the data show it, unless noted: active = inhibition above about 30%; inconclusive = no clear call, values can overlap the other calls; inactive = below that.

SMILES	MazF activator	BoNT F protease	Bead autofluor	Vc quorum ag	BoNT-A LC inh2	Anthrax LF inh2
CCc1cccc(OCC(=O)N(C)CC(=O)Nc2cccc(F)c2)c1	-1.1	-3.4	5704	i	3.2	-5.5
CCOC(=O)N1CCC(NC(=O)c2cnn3c2NC(c2ccco2)CC3C(F)(F)F)CC1 (centres undefined)	-7.5	-4.6	2722	4.2	1.6	6.5
Cc1cc([N+](=O)[O-])nn1CC(=O)NNC(=S)Nc1ccc(Cl)cc1	-2.7	-3.0	23664*	-0.2	-1.8	-2.1
Cc1nc2ccc(C(=O)Nc3ccc4c(c3)OCC(=O)N4)cn2c1N(C)C(=O)CCc1ccccc1	x	-2.5	3706	i	-0.2	4.0
O=C1NC(=S)S/C1=C/c1ccc(OC(=O)c2ccco2)cc1	74.3*	-4.6	6065	-0.1	-0.9	1.0
CC1(Oc2ccc3ccccc3c2)CCN(Cc2cccn2-c2nccs2)C1 (centres undefined)	x	-6.9	4031	i	-0.6	-7.1
CCC(=O)Nc1cc(C(=O)OCC(=O)c2ccccc2Cl)ccc1C	3.5	-4.1	20188*	i	-1.4	-1.5
COC(=O)[C@H](Cc1ccccc1)NC(=O)NCCC1=CCCCC1	4.1	-1.8	24338*	-1.0	u	-0.4
CCN(CC)CC#CCC(O)(c1ccccc1)C1CCCCC1 (centres undefined)	-6.7	-1.5	5357	-0.2	-0.4	-8.9
N#CC(C#N)=C1C=C2C=C(N3CCCCC3)CCC2CC1 (centres undefined)	+	x	x	x	x	x
CCc1ccc(C(=O)/C=C/c2ccc([N+](=O)[O-])o2)cc1	-2.5	-11.6	3443	i	3.3	7.4
Cc1ccc(C2C(=O)N(C3CCC(C)CC3)CC(=O)N2C2CCCC2)cc1 (centres undefined)	-5.2	-1.6	23411*	-0.2	-3.5	0.6
CC(=O)c1ccc(OC(=O)COc2ccccc2Cl)cc1	3.5	u	32253*	i	-126.3	-115.2
CCN(CC)CCCNC(=O)c1ccc(OCC(=O)Nc2ccccc2C(F)(F)F)c(OC)c1	5.4	0.4	2326	-0.2	0.7	1.9
CCC(CC)C(=O)Nc1cccc(C(=O)Nc2ccc(S(=O)(=O)Nc3ccc(C)cc3)cc2)c1	4.1	-3.7	22769*	i	-0.4	1.1
Cc1cc(S(=O)(=O)Nc2c(C)ccc3nsnc23)ccc1F	-8.1	3.3	16194*	-0.2	1.2	2.4
Cc1ccc(-c2nnc(-c3ccncc3)n2-c2ccc(C)cc2)cc1	0.3	0.0	21828*	4.2	u	-1.9
COc1ccc2cc(C(c3nnnn3Cc3ccc(F)cc3)N3CCCCCC3)c(=O)[nH]c2c1 (centres undefined)	-1.6	6.0	12405	i	5.5	5.2
CCn1c(O)c(C=Nc2ccc(N3CCOCC3)c(Br)c2)c(=O)n(CC)c1=S	-135.1	15.3	19239*	i	18.5	20.1
Cc1cc(C=C2C(=O)c3ccccc3C2=O)c(C)n1C	8.7	-11.2	2590	-0.4	2.1	-1.3
CC(C)Nc1nnc(SCC(=O)Nc2sccc2C#N)s1	-5.8	-10.1	3688	i	-0.6	-4.2
CN(c1ccc(C(=O)NCc2ccc3c(c2)OCO3)cc1)S(C)(=O)=O	0.5	3.4	22044*	-0.2	2.9	-0.1
Cc1nnc2sc(-c3ccncc3)nn12	3.8	11.3	3301	-0.3	0.3	2.4
OCCC1CN(CC(c2ccccc2)c2ccccc2)CCN1C1CCCC1 (centres undefined)	15.5	-2.3	2391	-0.6	0.0	-1.0
CC(=O)Nc1cccc(NC(=O)C(=O)NCC(c2ccco2)N2CCc3ccccc32)c1 (centres undefined)	-0.5	u	u	0.7	u	u
CCCN1C(=O)c2ccc(C(=O)NCc3ccco3)cc2C1=O	-15.6	0.6	23188*	1.0	u	-3.2
CCN1CCN(c2ccc(NC(=O)c3ccco3)cc2)CC1	7.7	-5.7	6242	0.7	0.1	-0.1
CCCCC1CC1C(=O)Nc1ccc(OC)c(OC)c1 (centres undefined)	-1.7	-3.4	16567*	-0.2	-0.4	-0.3
